esBAF inh: SWI/SNF esBAF complex inhibition; reporter increase, % at 12.5 µM; mouse ES cells, Bmi1-luciferase knock-in reporter, 24 h; 100% = twice the neutral-well signal; hit rate 2% among 350,000; in the data active means activation above about 40%;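 further: a rise in the Bmi1 reporter signal indicates esBAF inhibition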
NR3A LBD binder: modulators (binders) of human NR3A ligand-binding domain; NR3A LBD differential scanning fluorimetry, Tm shift; 0% = protein alone, 100% = glycine-bound protein; hit rate 2.5% among 340,000; Tm shift relative to glycine control, % at 25 µM;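 active means melting temperature shift of at least 10% of the positive control shift, at one fixed dose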
NadD inh: NadD (S. aureus) enzyme inhibition; inhibition, % at 20 µM; hit rate 0.78% among 360,000; purified NadD enzyme, colorimetric absorbance read-out; AID 602399; in the data active means inhibition above about 26%
SMARCA2 act: increases SMARCA2 function in MMTV reporter cells | MG213 cells, MMTV-luciferase reporter, dexamethasone, overnight | AID 652017 | hit rate 1% among 370,000 | activation, % at 9.1 µM; in the data active means activation above about 7.8%
Vif imaging: HIV Vif inhibition. hit rate 0.35% among 340,000. AID 602346. inhibition, % at 7.49 µM. HEK293T cells, Vif self-association by quenched fluorescence, imaging, 24 h; in the data active means inhibition above about 50%, passing the limit was not always enough
SKN-1 block: blocks SKN-1 activity in C. elegans; inhibition, % at 21.8 µM; AID 624304; C. elegans VP596 Pgst-4::GFP/RFP ratio, acrylamide-induced, 24 h; hit rate 0.49% among 360,000;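 active means interference check ratio from 0.5 to 1.5 plus GFP to RFP signal ratio inhibition reaching or exceeding a fixed threshold, cut at about 30% in these data, passing the limit was not always enough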
A number is an active result; 0 = inactive; ? = inconclusive; - = not tested or not shown. A selection: hits, their analogues and other compounds. The true share with any hit is near 5.2%.

SMILES	esBAF inh	NR3A LBD binder	NadD inh	SMARCA2 act	Vif imaging	SKN-1 block
CO[C@H]1CC[C@H]2CCN(C)C(=O)[C@@H](C)[C@H](OC)CN(C)C(=O)c3cccc(C#N)c3OC[C@@H]1O2	0	-	-	-	-	-
CCCNC(=O)Nc1ccc2c(c1)C(=O)N(C)C[C@H](OC)[C@@H](C)CN(CCC(F)(F)F)[C@@H](C)CO2	0	-	-	-	-	-
CCOc1ccc(S(=O)(=O)NCCC(=O)NCCOc2ccccc2OC)cc1	0	21	0	0	0	0
Cc1ccccc1OCC(=O)O/N=C(\N)c1ccncc1	58	0	0	0	0	0
COc1cc(OC)cc(C(=O)Nc2cccc3c2CCCC3)c1	0	0	0	0	0	0
COc1ccc(-c2cn3cc(Br)cnc3n2)cc1	?	0	0	7.9	0	0
CCCCCCC1CC(CSc2ncn[nH]2)OC1=O (centres undefined)	0	15	0	0	0	0
O=C(C[C@H]1CC[C@H](NC(=O)Nc2ccc(F)cc2)[C@H](CO)O1)NCc1ccccn1	0	-	-	-	-	-
COc1ccc(-c2cc3cc(F)ccc3cn2)cc1	0	0	0	0	0	0
C=C(C)COc1ccc(-c2nc(N)ncc2-c2ccc(Cl)cc2)c(O)c1	0	20	0	0	0	0
C[C@@H](NC(=O)C[C@@H]1C[C@@H]2c3cc(NC(=O)CC4CC4)ccc3O[C@@H]2[C@H](CO)O1)c1ccccc1	0	-	-	-	-	-
C[C@H](CO)N1C[C@H](C)[C@H](CN(C)S(=O)(=O)c2cccc(C#N)c2)OCc2ccccc2-c2c(n(C)c3ccccc23)C1=O	0	-	-	-	-	-
Cc1nc(C)c(-c2csc(NCc3ccco3)n2)s1	62	0	0	0	-	0
Cc1c(CC(=O)N[C@H](C(=O)O)C(C)C)c(=O)oc2cc3c(cc12)CCC(C)(C)O3	61	0	0	0	0	0
Clc1ccc(-c2csc(N/N=C/c3ccco3)n2)cc1	-	0	0	0	0	91
NNC(=O)c1ccc(COc2ccc3ccccc3c2)o1	-	0	0	0	0	0
Cc1ccc(C(=O)N/N=C\c2ccc(-c3ccc(Cl)cc3)o2)cn1	0	13	0	0	0	0
COc1c(C=O)c2c(c(OC)c1OC)-c1ccc(OC)c(=O)cc1C(NC(C)=O)CC2 (centres undefined)	-	0	0	0	90	0
O=[N+]([O-])c1ccc(COc2ccc(CN3CCCC3)cc2)cc1	0	0	0	0	-	60.0
CO[C@@H]1CN(C)C(=O)c2cc(NC(C)=O)ccc2OC[C@H](C)N(Cc2ccccc2C(=O)O)C[C@H]1C	0	-	-	-	-	-
O=c1cccc2n1Cc1cc3ccccc3nc1-2	53.5	0	0	0	0	0
COCCNC(=O)C[C@H]1CC[C@H](NC(=O)NC2CCCC2)[C@@H](CO)O1	0	-	-	-	-	-
C[C@H]1CN([C@@H](C)CO)C(=O)Cc2cc(NS(=O)(=O)c3cn(C)cn3)ccc2O[C@H]1CN(C)Cc1ccc(C(=O)O)cc1	0	-	-	-	-	-
C[C@@H]1CN([C@H](C)CO)S(=O)(=O)c2ccc(/C=C/c3ccccc3)cc2O[C@@H]1CN(C)C(=O)c1ccc2c(c1)OCO2	0	-	-	-	-	-
COC(=O)c1ccc(NC(=O)CSc2nc3ccccc3c(=O)[nH]2)cc1	0	0	0	0	0	0
SMILES	esBAF inh	NR3A LBD binder	NadD inh	SMARCA2 act	Vif imaging	SKN-1 block
CCn1c(SCC(=O)Nc2ccc(NC(C)=O)cc2)nc2c([nH]c3ccccc32)c1=O	0	12	0	0	0	0
Cc1ccc(NC(=S)NCc2cccs2)cc1	-	0	0	0	0	0
C[C@@H]1CCCCO[C@H](CN(C)S(C)(=O)=O)[C@H](C)CN([C@@H](C)CO)C(=O)c2cc(NC(=O)Cc3ccccc3)ccc2O1	0	-	-	-	-	-
Fc1ccc(-c2csc(NC(=S)Nc3ccccc3)n2)cc1	0	25	0	0	0	0
CN(C)C(=O)[C@H]1[C@H](CO)[C@H]2Cn3c(ccc(-c4ccccc4)c3=O)[C@H]2N1Cc1ccccc1	0	-	-	-	-	-
Cc1ccc(C(=O)NNC(=O)C2CCN(S(=O)(=O)c3ccc(Cl)cc3)CC2)cc1	0	0	0	0	0	0
COc1ccc(NC(=O)c2ccc(-c3ccccc3Cl)o2)cc1	0	0	0	0	0	0
C[C@@H]1CN([C@@H](C)CO)C(=O)Cc2cc(NC(=O)Nc3ccccc3)ccc2O[C@@H]1CN(C)C	0	-	-	-	-	-
C[C@@H]1CCCCO[C@H](CN(C)C(=O)Nc2ccccc2)[C@@H](C)CN([C@H](C)CO)C(=O)c2cc(NC(=O)c3ccccc3)ccc2O1	0	-	-	-	-	-
CC(/C=C/c1ccc(N(C)C)cc1)=N/N=C1/NC(=O)CC(C(=O)Nc2ccc(Cl)cc2)S1 (centres undefined)	-	27.2	47.1	0	0	0
O=[N+]([O-])c1ccc(N/N=C/c2ccc(OCc3cccc4ccccc34)cc2)nc1	-	28	0	0	149	0
COc1cccc(C(=O)COc2ccc(NC(=O)c3cccs3)cc2)c1	0	0	0	0	0	0
Oc1ccc(Nc2nc(-c3ccccc3O)nc3ccccc23)cc1	0	35.9	0	0	0	0
CNC(=O)C[C@H]1CC[C@@H]2[C@@H](COc3ccc(NC(=O)Nc4cccc(F)c4)cc3C(=O)N2C)O1	0	-	-	-	-	-
OCc1cn(-c2ccccc2)nc1-c1ccc(-c2nn(-c3ccccc3)cc2CO)cc1	0	23.6	0	0	0	0
Nc1nnc(SCC(=O)Nc2cccc(S(=O)(=O)N3CCOCC3)c2)s1	0	0	0	0	0	0
C[C@H](CO)N1C[C@H](C)[C@H](CN(C)C(=O)Nc2cccc3ccccc23)Oc2ccc(NS(=O)(=O)c3cn(C)cn3)cc2CC1=O	0	-	-	-	-	-
Cc1ccc(NC(=S)NC(NC(=O)c2ccccc2)C(Cl)(Cl)Cl)c(C)c1 (centres undefined)	0	15	0	0	0	0
C/C(=N\Nc1nc(-c2ccccc2O)nc2ccccc12)c1ccccc1	-	13.4	0	0	0	0
O=C(N/N=C/c1ccc[nH]1)c1cc2ccccc2cc1O	53	11	0	0	0	0
CC=Cc1ccc2n(c1=O)C[C@@H]1[C@@H](CO)[C@H](C(=O)Nc3ccc(-c4ccccc4)cc3)N(CC)[C@H]21 (mixture of isomers)	0	-	-	-	-	-
CCOC(=O)c1c[nH]n(-c2ccc(C)cc2)c1=O	52	0	0	0	0	0
CC(=O)Nc1cc(F)c2c(c1F)Cc1cc(F)ccc1-2	103	0	0	0	0	0
Cc1cc(C)n(-c2ccc(C(=O)Nc3ccc(S(=O)(=O)NCc4ccco4)cc3)cc2)n1	0	17.2	0	0	0	0
CC1(C)CC(=O)C(=Cc2cn(-c3ccccc3)nc2-c2ccc(Cl)cc2)C(=O)C1	83	0	0	0	0	0
COc1ccc(-c2ccc3n(c2=O)C[C@@H]2[C@@H](CO)[C@H](C(=O)N(C)C)[C@H]3N2Cc2ccncc2)cc1	0	-	-	-	-	-
N#C/C(=C/c1ccccc1)C(=O)NCc1ccccc1	0	0	0	0	0	0
C[C@@H]1CN([C@H](C)CO)C(=O)c2cc(NS(=O)(=O)c3ccccc3)ccc2O[C@@H](C)CCCCO[C@@H]1CN(C)C	0	-	-	-	-	-
CCCCSc1n[nH]c(=S)c2nc[nH]c12	0	0	0	0	0	0
COc1ccc(C(=O)OCC(=O)c2ccc3c(c2)NC(=O)CO3)cc1[N+](=O)[O-]	0	0	0	0	0	0

Screens as filed in PubChem BioAssay.
